This note sets out measurements from PubChem BioAssay.

The source made the active and inactive calls. Unless noted, the rule behind the calls is not given here.

Experiment [1] can be described thus: compounds binding Alexa647 anti-His antibody – biochemical, small-molecule microarray, 635 nm fluorescence, artefact control for SMM control protein annotation, primary screen (AID 1128).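 Note: score merges feature fluorescence with signal-to-noise for each printed compound spot.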 Particulars: higher = more signal.
In experiment [2] the test system is Human papillomavirus type 1a E7 protein (residues 1-88). Kind of experiment: HPV1a E7 small-molecule binders, primary screen, biochemical, small-molecule microarray, residues 1-88, 635 nm (AID 1129). Particulars: small-molecule microarray binding, fluorescence 635 nm; higher = more signal.
The target of experiment [3] is Focal adhesion kinase 1 (Homo sapiens) (UniProt Q05397). Description: PTK2 protein binding on printed compound slides – biochemical, small-molecule microarray, 635/667 nm fluorescence, BSA, DTT, primary screen (AID 1130).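 Note: composite of spot emission at 667 nm and signal to noise over triplicate slides.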 The conditions noted are these: 635 nm fluorescence, higher = more signal.
For experiment [4], the system named is Fibrinogen (Alexa647-labelled). Description: Alexa647-fibrinogen binding to printed small molecules – biochemical, small-molecule microarray, 635/667 nm fluorescence, artefact control for SMM control-protein annotation, profiling panel (AID 1131).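 Note: z-score merges 667 nm fluorescence with per-spot signal-to-noise over triplicate slides.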 Particulars: fibrinogen-A647 binding fluorescence, higher = more signal.
For experiment [5], the target named is Follistatin (Homo sapiens) (UniProt P19883). Description: FST protein binding to printed compounds – biochemical, small-molecule microarray, 635/667 nm fluorescence, primary screen (AID 1132). The conditions noted are these: 635 nm fluorescence, higher = more signal.
Experiment [6] addresses Fibroblast growth factor 2 (Homo sapiens) (UniProt P09038). Description: basic fibroblast growth factor binding to printed compounds – biochemical, small-molecule microarray, 635/667 nm fluorescence, primary screen (AID 1133). Particulars: FGF2, fluorescence 635/667, higher = more signal.
Experiment [7] can be described thus: JC-1 mitochondrial potential readout, lung cancer cells – cell-based, A549, JC-1 fluorescence, basal, 24 h, 100 nL, profiling panel (AID 1138).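 Note: A549 lung adenocarcinoma cells under basal conditions with no added stimulus; test concentration not given here.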 Particulars: higher = more signal.
In a further experiment the test system is Lefty1. Kind of experiment: Lefty1 protein binding to printed compounds – biochemical, small-molecule microarray, 635/667 nm fluorescence, primary screen (AID 1139). Particulars: fluorescence 635/667, higher = more signal.
For experiment [8], the system named is wheat germ agglutinin (Triticum aestivum), Alexa647-labelled. Kind of experiment: Alexa647-WGA lectin binding to printed small molecules – biochemical, small-molecule microarray, 635/667 nm fluorescence, artefact control for SMM control-protein annotation, profiling panel (AID 1140).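 Note: score merges 667 nm feature emission with signal to noise over triplicate slides.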 Particulars: WGA-A647 binding, 635 nm fluorescence, higher = more signal.
The target in experiment [9] is Luciferin 4-monooxygenase (Photinus pyralis) (UniProt P08659). Kind of experiment: inhibition of purified Photinus pyralis luciferase – biochemical, luminescence, purified enzyme, 2006 set, primary screen (AID 1141).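 Note: cell-free assay with purified firefly luciferase at 100 ng per well in PBS; test concentration not given here.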 The conditions noted are these: purified firefly luciferase, SteadyGlo luminescence, 30 min; higher = more signal, called active from +8 up or from −8 down.

Experiment [10] has as its system Wnt5a (protein binding on small-molecule microarray). Kind of experiment: small molecules binding Wnt5a protein – biophysical, small-molecule microarray, 635/667 nm fluorescence, primary screen (AID 1142).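 Note: fluorescence read at 667 nm with signal to noise per printed feature.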 Particulars: 635 nm fluorescence, higher = more signal.
A short description of experiment [11]: ATP-based viability of Huh7 replicon cells – cell-based, CellTiter-Glo luminescence, basal, 48 h, cytotoxicity control for HCV replication inhibitor project, primary screen (AID 1143).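 Note: Huh7 hepatoma cells carrying a hepatitis C replication reporter with no stimulus; test concentration not given here.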 Particulars: higher = more signal, called active from +8 up or from −8 down. In general terms: A replicon is a self-replicating genome or part of one, used to study replication in cells.

Experiment [12] in a line: Pseudomonas biofilm growth suppression – PAO1 strain, BacTiter-Glo luminescence, LB-PBS, primary screen (AID 1144). Particulars: P. aeruginosa PAO1 biofilm, 12 h, higher = more signal.
Experiment [13] can be described thus: basal CRE-LacZ reporter activity in PC12 – cell-based, unstimulated, primary screen (AID 1145). The conditions noted are these: no forskolin, luminescence, 4.5 h, higher = more signal, called active from +8 up or from −8 down.
Experiment [14] in a line: forskolin-driven CRE-LacZ activity in PC12 – cell-based, CRE-LacZ reporter, forskolin-stimulated, primary screen (AID 1146).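 Note: PC12 cells with 6xCRE LacZ reporter stimulated by forskolin 10 µM; beta-galactosidase reporter signal reflecting CREB driven transcription.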 The conditions noted are these: luminescence, 4.5 h, higher = more signal, called active from +8 up or from −8 down.
For experiment [15], the target named is Streptavidin (Streptomyces avidinii) (UniProt P22629). Kind of experiment: compounds binding control protein streptavidin – biophysical, small-molecule microarray, 635/667 nm fluorescence, artefact control for SMM compound annotation, primary screen (AID 1147).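 Note: signal reflects streptavidin binding to arrayed compounds as a control protein.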 Particulars: higher = more signal.
Experiment [16] in a line: probe aInhba binding on compound microarray – biochemical, small-molecule microarray, 635/667 nm fluorescence, primary screen (AID 1148).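 Note: score merges 667nm spot fluorescence with signal-to-noise for antibody binding to printed compounds.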 Particulars: higher = more signal.
Experiment [17] addresses Torsin-1A (Homo sapiens) (UniProt O14656). Description: TOR1A wild-type binding on microarray – cell lysate, small-molecule microarray, lysate, 635/667 nm, primary screen (AID 1149). Particulars: COS7 hTOR1A-WT lysate, 635 nm fluorescence, higher = more signal.
For experiment [18] the target is unchanged. Description: torsin A mutant lysate binding on microarrays – cell lysate, small-molecule microarray, COS7 lysate, 635/667 nm fluorescence, primary screen (AID 1150).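 Note: score pools 667 nm emission and signal to noise measuring lysate protein binding.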 Particulars: COS7 hTOR1A mutant lysate, 635 nm fluorescence, higher = more signal.
For experiment [19], the system named is Sonic hedgehog protein (Shh). Description: Sonic hedgehog microarray binding compounds – biochemical, small-molecule microarray, 635/667 nm fluorescence, primary screen (AID 1151).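 Note: Shh protein binding to compounds spotted on small-molecule microarray slides; score combines spot fluorescence intensity with signal-to-noise across triplicate slides.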 The conditions noted are these: 635 nm fluorescence, higher = more signal.

Sequence of Fibroblast growth factor 2 (Homo sapiens) (P09038 whole entry, looked up): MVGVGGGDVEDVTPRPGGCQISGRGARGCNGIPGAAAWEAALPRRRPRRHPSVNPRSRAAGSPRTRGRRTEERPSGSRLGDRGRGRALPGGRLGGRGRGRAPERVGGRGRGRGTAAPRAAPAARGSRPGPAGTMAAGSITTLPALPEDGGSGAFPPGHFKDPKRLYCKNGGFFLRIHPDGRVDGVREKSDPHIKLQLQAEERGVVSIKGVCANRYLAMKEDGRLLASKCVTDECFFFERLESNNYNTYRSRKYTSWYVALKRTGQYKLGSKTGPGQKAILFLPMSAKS
Sequence of Focal adhesion kinase 1 (Homo sapiens) (Q05397 whole entry, looked up): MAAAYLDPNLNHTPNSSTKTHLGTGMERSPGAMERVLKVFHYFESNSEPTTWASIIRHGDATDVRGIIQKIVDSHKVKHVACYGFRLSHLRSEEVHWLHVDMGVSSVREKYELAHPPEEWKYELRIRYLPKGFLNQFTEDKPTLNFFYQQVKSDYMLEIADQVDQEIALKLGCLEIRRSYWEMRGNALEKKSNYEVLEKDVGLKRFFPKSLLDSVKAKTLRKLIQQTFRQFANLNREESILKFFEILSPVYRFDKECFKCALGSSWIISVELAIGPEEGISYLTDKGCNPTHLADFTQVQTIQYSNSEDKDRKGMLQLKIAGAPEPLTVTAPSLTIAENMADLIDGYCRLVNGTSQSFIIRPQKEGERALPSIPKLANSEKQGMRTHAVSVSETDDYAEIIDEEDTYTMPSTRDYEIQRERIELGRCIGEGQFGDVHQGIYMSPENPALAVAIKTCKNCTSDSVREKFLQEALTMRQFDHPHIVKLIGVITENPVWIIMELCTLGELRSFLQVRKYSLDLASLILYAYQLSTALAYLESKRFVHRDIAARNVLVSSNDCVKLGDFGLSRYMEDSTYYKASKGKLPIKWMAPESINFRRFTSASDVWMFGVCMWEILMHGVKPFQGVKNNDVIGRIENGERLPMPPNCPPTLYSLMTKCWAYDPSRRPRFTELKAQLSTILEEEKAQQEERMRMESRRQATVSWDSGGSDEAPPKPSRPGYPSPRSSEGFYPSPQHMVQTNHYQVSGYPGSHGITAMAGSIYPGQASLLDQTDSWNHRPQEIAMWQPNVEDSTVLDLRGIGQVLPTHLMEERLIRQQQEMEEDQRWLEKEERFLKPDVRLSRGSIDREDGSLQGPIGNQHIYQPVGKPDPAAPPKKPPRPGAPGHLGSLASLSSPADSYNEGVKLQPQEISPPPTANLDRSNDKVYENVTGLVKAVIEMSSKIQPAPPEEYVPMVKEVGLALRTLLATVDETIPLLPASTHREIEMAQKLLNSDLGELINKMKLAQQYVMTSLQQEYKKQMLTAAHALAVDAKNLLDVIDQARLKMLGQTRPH
Sequence of Streptavidin (Streptomyces avidinii) (P22629 whole entry, looked up): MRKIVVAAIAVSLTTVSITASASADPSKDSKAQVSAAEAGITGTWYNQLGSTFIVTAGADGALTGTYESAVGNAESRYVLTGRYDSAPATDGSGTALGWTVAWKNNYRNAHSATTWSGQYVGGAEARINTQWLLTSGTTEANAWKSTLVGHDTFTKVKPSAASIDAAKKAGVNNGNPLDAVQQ
Sequence of Luciferin 4-monooxygenase (Photinus pyralis) (P08659 whole entry, looked up): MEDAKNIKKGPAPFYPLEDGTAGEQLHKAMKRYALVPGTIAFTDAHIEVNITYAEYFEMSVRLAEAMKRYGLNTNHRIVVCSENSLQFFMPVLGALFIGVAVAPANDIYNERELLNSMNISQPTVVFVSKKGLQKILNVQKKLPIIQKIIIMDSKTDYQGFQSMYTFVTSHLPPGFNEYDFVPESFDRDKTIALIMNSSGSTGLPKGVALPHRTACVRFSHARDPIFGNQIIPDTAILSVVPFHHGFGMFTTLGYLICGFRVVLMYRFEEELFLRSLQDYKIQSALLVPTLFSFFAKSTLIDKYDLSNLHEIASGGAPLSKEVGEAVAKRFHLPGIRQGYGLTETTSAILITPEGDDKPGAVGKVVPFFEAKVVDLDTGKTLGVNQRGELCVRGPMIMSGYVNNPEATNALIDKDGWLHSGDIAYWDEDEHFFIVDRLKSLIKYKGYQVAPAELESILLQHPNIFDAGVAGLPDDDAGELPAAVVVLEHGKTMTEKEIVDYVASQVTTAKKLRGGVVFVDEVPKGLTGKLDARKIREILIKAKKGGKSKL
Sequence of Follistatin (Homo sapiens) (P19883 whole entry, looked up): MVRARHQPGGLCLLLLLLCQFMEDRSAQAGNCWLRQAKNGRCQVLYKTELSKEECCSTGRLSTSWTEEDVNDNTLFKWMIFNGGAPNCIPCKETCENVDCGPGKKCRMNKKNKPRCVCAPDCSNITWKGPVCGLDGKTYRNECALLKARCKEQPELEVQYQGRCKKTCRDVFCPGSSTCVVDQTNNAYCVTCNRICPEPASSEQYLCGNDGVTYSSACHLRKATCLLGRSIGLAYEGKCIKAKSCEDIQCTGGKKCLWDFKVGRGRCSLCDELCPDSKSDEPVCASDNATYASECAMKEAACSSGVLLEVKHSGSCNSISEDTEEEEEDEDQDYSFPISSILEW
Sequence of Torsin-1A (Homo sapiens) (O14656 whole entry, looked up): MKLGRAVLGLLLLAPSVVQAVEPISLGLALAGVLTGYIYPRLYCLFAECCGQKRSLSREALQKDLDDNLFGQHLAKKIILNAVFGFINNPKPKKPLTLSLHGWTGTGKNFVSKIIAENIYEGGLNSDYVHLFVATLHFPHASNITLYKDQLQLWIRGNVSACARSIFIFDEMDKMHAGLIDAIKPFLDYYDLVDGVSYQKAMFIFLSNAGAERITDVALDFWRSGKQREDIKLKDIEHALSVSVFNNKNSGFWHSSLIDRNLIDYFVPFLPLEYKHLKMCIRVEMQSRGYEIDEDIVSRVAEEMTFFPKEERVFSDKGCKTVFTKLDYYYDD

As for `CC(C)C(=C=CC[C@@H](O)c1ccc(OCCO)cc1)CCO`, the composite z-score is -0.171 in experiment [1]; -0.744 in experiment [2]; -0.397 in experiment [3]; 0.114 in experiment [4]; 1.26 in experiment [5]; 1.25 in experiment [6]. Also, the composite z-score was 0.607 in the experiment on Lefty1; -0.154 in [8]; 0.224 in experiment [10]; -0.292 in experiment [15]; -0.0719 in experiment [16]; -0.0298 with Torsin-1A (Homo sapiens) [17]. The composite z-score stood at 0.167 with Torsin-1A (Homo sapiens) [18] and 1.59 in [19]. In addition, the z-score in [7] is 0.451; in experiment [9] it was -0.426 (inactive); in experiment [11], -2.09 (inactive); in [12], -0.635 (inactive); in experiment [13], -0.844 (inactive); in experiment [14], -1.31 (inactive).

Turning to `CC(C)C(=C=CC[C@@H](O)c1ccccc1OCCO)C[C@@H](O)c1cc(Cl)cc(Cl)c1O`, the composite z-score was 1.46 in experiment [1]; 1.23 in experiment [2]; -0.14 in [3]; 0.88 in [4]; 1.38 in experiment [5]; 0.964 in experiment [6]. In addition, the composite z-score was found to be 1.58 in the experiment with Lefty1; 0.54 in experiment [8]; 0.532 in experiment [10]; 1.05 in experiment [15]; 0.0622 in experiment [16]; 1.44 in the experiment with Torsin-1A (Homo sapiens) [17]. Further, the composite z-score came out at 0.86 with Torsin-1A (Homo sapiens) [18] and 2.11 in [19]. For the same compound, the z-score in experiment [7] was -1.35; in [9] it was -1 (inactive); in experiment [11], -3.43 (inactive); in experiment [12], 0.519 (inactive); in [13], 3.25 (inactive); in experiment [14], 0.266 (inactive).

With `CCOC(=O)C1=CC[C@@H](c2ccccc2)N(S(=O)(=O)C[Si](C)(C)C)[C@H]1c1ccccc1`, the composite z-score came out at 1.07 in [1]; 1.19 in [2]; 0.656 in experiment [3]; 0.996 in experiment [4]; 1.21 in [5]; 0.497 in experiment [6]. The composite z-score stood at 0.562 with Lefty1; 0.862 in [8]; 0.389 in experiment [10]; 1.48 in [15]; 0.127 in experiment [16]; 0.899 in the experiment with Torsin-1A (Homo sapiens) [17]. For the same compound, the composite z-score with Torsin-1A (Homo sapiens) [18] came out at 0.799; in experiment [19], 0.257. For the same compound, the z-score in [7] was -1.48; in experiment [9], 2.37 (inactive); in [11] it was -2.78 (inactive); in experiment [12] it was -0.667 (inactive); in experiment [13], -0.63 (inactive); in experiment [14], 1.56 (inactive).

Take `COCC(=C=CC[C@@H](O)c1cccc(OCCO)c1)C[C@@H](O)COCc1ccccc1`: the composite z-score was 0.934 in [1]; 1.09 in experiment [2]; 0.112 in experiment [3]; -0.272 in experiment [4]; 0.941 in [5]; -0.237 in [6]. In addition, the composite z-score was -0.058 with Lefty1; 1.34 in [8]; 0.515 in experiment [10]; 0.709 in experiment [15]; 0.825 in [16]; 1.58 in the experiment with Torsin-1A (Homo sapiens) [17]. The composite z-score with Torsin-1A (Homo sapiens) [18] is 2.28; in experiment [19], 0.436. Moreover, the z-score in [7] is 0.806; in experiment [9], -2.33 (inactive); in experiment [11], -0.825 (inactive); in experiment [12], 0.125 (inactive); in experiment [13] it was 5.99 (inactive); in experiment [14] it was -0.352 (inactive).

As to `CO[C@H]1O[C@H](CO)[C@@H](OC(=O)Nc2ccc3c(c2)OCO3)[C@@H]2OC(=O)[C@@H](Cc3ccccc3)C/C=C/C[C@H](Cc3ccccc3)C(=O)O[C@@H]12`, the composite z-score in [1] amounted to 2.53; in experiment [2], 1.18; in experiment [3], 0.458; in experiment [4] it was 0.659; in [5], 0.974; in [6] it was 0.684. Moreover, the composite z-score in the experiment with Lefty1 is 0.433; in experiment [8], 0.214; in experiment [10], 0.465; in [15] it was 0.294; in experiment [16], 0.24; with Torsin-1A (Homo sapiens) [17], -0.0548. In addition, the composite z-score with Torsin-1A (Homo sapiens) [18] was 0.266; in experiment [19] it was 1.32. In addition, the z-score in experiment [7] is 2.76; in [9] it was -1.01 (inactive); in experiment [11], -2.26 (inactive); in experiment [12], 0.293 (inactive); in experiment [13], 0.951 (inactive); in experiment [14] it was -0.601 (inactive).
